The values that follow come from PubChem BioAssay (NCI).

Compounds without any hit were thinned out: in the full panel of roughly 83,000, 20% have a hit.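 Note: values are percent growth. 100 is the growth of untreated cells, values between 100 and 0 indicate rising inhibition; between -100 and 0 indicates cell death.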 Unmarked numbers belong to inactive results. Activity calls are given as the source filed them. Rule for the calls: active = growth percent below 10; inactive = the rest.

Among the test systems are T-47D breast; BT-549 breast; MDA-MB-435 melanoma; SW-620 colon; MCF7 breast; HCT-116 colon; HCC-2998 colon; KM12 colon.
Holding throughout (assay): NCI-60 one-dose screen, 48 h (100 = growth as untreated, 0 = no growth, -100 = all killed)
Holding throughout (settings): 10 µM unless noted

On to `Cc1ccc(C(=O)N/N=C/c2cccc([N+](=O)[O-])c2)cn1`, for which the growth was 93.1% with T-47D breast; 122% in the assay with BT-549 breast; 100% in the assay with MDA-MB-435 melanoma; 103% in the assay with SW-620 colon; 101% in the assay with MCF7 breast; 105% in the assay with HCT-116 colon. Also, the growth in the assay with HCC-2998 colon and with KM12 colon was 107% throughout.

Take `O=c1ccc(N=Nc2ccc([N+](=O)[O-])cc2)ccc1O`: the growth in the assay on T-47D breast is 16.8%; with BT-549 breast it was 97.3%; in the assay on MDA-MB-435 melanoma, 21.8%; with SW-620 colon, 15.4%; in the assay with MCF7 breast, 7.16% (active); with HCT-116 colon, 32.3%. Besides, the growth is 22.3% in the assay on HCC-2998 colon and 16.7% with KM12 colon.

With `O=C(Oc1cccc2ccccc12)Oc1cccc2ccccc12`, the growth with T-47D breast was 95.1%; with BT-549 breast, 98.9%; with MDA-MB-435 melanoma, 115%; in the assay on SW-620 colon, 110%; with MCF7 breast it was 107%; in the assay on HCT-116 colon it was 107%. The values for the growth in the assay on HCC-2998 colon and with KM12 colon were 105% and 97.3%, respectively.

As for `Cc1ccc(C(C)C)cc1C(=O)C[n+]1ccccc1`, the growth in the assay with T-47D breast is 88.7%; in the assay on BT-549 breast it was 95.8%; with MDA-MB-435 melanoma, 101%; in the assay on SW-620 colon it was 106%; in the assay with MCF7 breast, 87.1%; in the assay on HCT-116 colon it was 79%. Moreover, the growth in the assay on HCC-2998 colon was 107%; in the assay on KM12 colon it was 101%.

Regarding `CCOc1c(B(O)O)cccc1-c1nc2ccc3[nH]ncc3c2c2c1CCCC2`, the growth is 75.5% in the assay on T-47D breast; 25.1% in the assay with BT-549 breast; 90.1% in the assay with MDA-MB-435 melanoma; 38.3% in the assay with SW-620 colon; 59.4% with MCF7 breast; 34.8% in the assay with HCT-116 colon. The growth with HCC-2998 colon is 51%; in the assay with KM12 colon, 32.2%.

For the molecule `CCCCC[C@H](O)C/C=C1/C(=O)C=C[C@@H]1C/C=C\CCCC(=O)O`, the growth is 50.4% with T-47D breast; 54.5% with BT-549 breast; 36.9% in the assay on MDA-MB-435 melanoma; 51.9% in the assay with SW-620 colon; 19% in the assay on MCF7 breast; 44.5% with HCT-116 colon. Also, the growth in the assay on HCC-2998 colon is 76.5%; in the assay with KM12 colon it was 50.9%.

Take `Cc1[nH]c(C(=O)Nc2ccc(C(=O)N3CCNCC3)cc2OC(C)C)c(Cl)c1Cl`: the growth in the assay on T-47D breast is 64.1%; in the assay on BT-549 breast it was 93%; with MDA-MB-435 melanoma it was 35.9%; in the assay with SW-620 colon, -55.8% (active); with MCF7 breast, 60%; with HCT-116 colon, 14.5%. For the same molecule, the growth in the assay on HCC-2998 colon was -45.9% (active); in the assay with KM12 colon, 50.9%.

Regarding `COc1ccc(CNC(=O)[C@H](O)[C@@H](N)Cc2ccccc2)cc1`, the growth was 110% in the assay with T-47D breast; 109% with BT-549 breast; 104% in the assay on MDA-MB-435 melanoma; 104% with SW-620 colon; 94.5% with MCF7 breast; 109% with HCT-116 colon. The growth is 105% in the assay with HCC-2998 colon and 101% in the assay with KM12 colon.

Consider `Cc1ncc(C(=O)Nc2ccc(CN3CCN(C)CC3)c(C(F)(F)F)c2)cc1C#Cc1ccc(N)nc1`, for which the growth in the assay with T-47D breast was 18.6%; in the assay with BT-549 breast it was 15.3%; in the assay on MDA-MB-435 melanoma, -59% (active); in the assay with SW-620 colon, -2.48% (active); in the assay on MCF7 breast, 4.46% (active); in the assay on HCT-116 colon it was -31.3% (active). Further, the growth in the assay on HCC-2998 colon is 25.5%; in the assay with KM12 colon, 2.86% (active).

On to `O=c1c2cc(C(F)(F)F)ccc2sc2c(NCCCNCCO)nc3ccccc3c12`, for which the growth with T-47D breast is -6.02% (active); in the assay with BT-549 breast it was 86.1%; in the assay with MDA-MB-435 melanoma it was -73% (active); with SW-620 colon it was -75.9% (active); in the assay on MCF7 breast it was -59.7% (active); in the assay on HCT-116 colon, -72.8% (active). Further, the growth with HCC-2998 colon is -89.8% (active); with KM12 colon, -67.8% (active).

For `O=C(N/N=C/c1ccc(Cl)cc1)c1ccc(C(F)(F)F)nc1Nc1cccc(C(F)(F)F)c1`, the growth in the assay on T-47D breast was 3.73% (active); in the assay with BT-549 breast it was 9.33% (active); in the assay on MDA-MB-435 melanoma, 34.8%; with SW-620 colon, 8.01% (active); in the assay on MCF7 breast, 0.997% (active); in the assay with HCT-116 colon it was -33.6% (active). Also, the growth is -38.9% (active) with HCC-2998 colon and 8.69% (active) in the assay on KM12 colon.

On to `CSc1ccc2c(c1)c(CCN)c(C)n2Cc1ccc(Cl)c(Cl)c1`, for which the growth in the assay on T-47D breast was -73.7% (active); in the assay with BT-549 breast, -79.6% (active); with MDA-MB-435 melanoma, -91.4% (active); in the assay with SW-620 colon, -63.8% (active); in the assay on MCF7 breast, -68.9% (active); with HCT-116 colon it was -92.3% (active). The growth is -88.4% (active) with HCC-2998 colon and -90.2% (active) in the assay on KM12 colon.

Consider `COc1ccc(OC)c(/C=C/C(=O)N/N=C/c2ccccc2)c1`, for which the growth is 39.7% in the assay with T-47D breast; 60.8% with BT-549 breast; -7.51% (active) in the assay with MDA-MB-435 melanoma; 28.7% in the assay with SW-620 colon; 17.3% in the assay with MCF7 breast; 14.2% in the assay on HCT-116 colon. Besides, the growth was 66.4% in the assay on HCC-2998 colon and 31% in the assay on KM12 colon.

Consider `Cc1oc2nc[nH]c(=O)c2c1C(=O)/C=C/c1ccc(Br)cc1`, for which the growth in the assay with T-47D breast was 4.69% (active); in the assay on BT-549 breast, 2.55% (active); in the assay with MDA-MB-435 melanoma, 19.8%; in the assay with SW-620 colon, 3.84% (active); in the assay on MCF7 breast it was 9.43% (active); in the assay with HCT-116 colon, -11.6% (active). The growth in the assay on HCC-2998 colon was -33.9% (active); with KM12 colon, -5.18% (active).
